Experimental findings from paper PMC4336329 (PLoS ONE, 2015) are described below.

Out of some 310,000 compounds screened, about 14,000 (4.5%) showed an effect of 50% or more. The effect is printed as a negative number. The entries come from a sample that favours strong results as a whole.
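Further: peak tail current of the secondary pulse compared with the same well before compound.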

For this test, the target named is human ether-à-go-go-related gene (hERG) potassium channel (human, UniProt Q12809). Kind of test: primary screen, population patch clamp on CHO cells stably expressing hERG; higher = less effect of the substance.
Chain of human ether-à-go-go-related gene (hERG) potassium channel (Q12809 whole entry, looked up): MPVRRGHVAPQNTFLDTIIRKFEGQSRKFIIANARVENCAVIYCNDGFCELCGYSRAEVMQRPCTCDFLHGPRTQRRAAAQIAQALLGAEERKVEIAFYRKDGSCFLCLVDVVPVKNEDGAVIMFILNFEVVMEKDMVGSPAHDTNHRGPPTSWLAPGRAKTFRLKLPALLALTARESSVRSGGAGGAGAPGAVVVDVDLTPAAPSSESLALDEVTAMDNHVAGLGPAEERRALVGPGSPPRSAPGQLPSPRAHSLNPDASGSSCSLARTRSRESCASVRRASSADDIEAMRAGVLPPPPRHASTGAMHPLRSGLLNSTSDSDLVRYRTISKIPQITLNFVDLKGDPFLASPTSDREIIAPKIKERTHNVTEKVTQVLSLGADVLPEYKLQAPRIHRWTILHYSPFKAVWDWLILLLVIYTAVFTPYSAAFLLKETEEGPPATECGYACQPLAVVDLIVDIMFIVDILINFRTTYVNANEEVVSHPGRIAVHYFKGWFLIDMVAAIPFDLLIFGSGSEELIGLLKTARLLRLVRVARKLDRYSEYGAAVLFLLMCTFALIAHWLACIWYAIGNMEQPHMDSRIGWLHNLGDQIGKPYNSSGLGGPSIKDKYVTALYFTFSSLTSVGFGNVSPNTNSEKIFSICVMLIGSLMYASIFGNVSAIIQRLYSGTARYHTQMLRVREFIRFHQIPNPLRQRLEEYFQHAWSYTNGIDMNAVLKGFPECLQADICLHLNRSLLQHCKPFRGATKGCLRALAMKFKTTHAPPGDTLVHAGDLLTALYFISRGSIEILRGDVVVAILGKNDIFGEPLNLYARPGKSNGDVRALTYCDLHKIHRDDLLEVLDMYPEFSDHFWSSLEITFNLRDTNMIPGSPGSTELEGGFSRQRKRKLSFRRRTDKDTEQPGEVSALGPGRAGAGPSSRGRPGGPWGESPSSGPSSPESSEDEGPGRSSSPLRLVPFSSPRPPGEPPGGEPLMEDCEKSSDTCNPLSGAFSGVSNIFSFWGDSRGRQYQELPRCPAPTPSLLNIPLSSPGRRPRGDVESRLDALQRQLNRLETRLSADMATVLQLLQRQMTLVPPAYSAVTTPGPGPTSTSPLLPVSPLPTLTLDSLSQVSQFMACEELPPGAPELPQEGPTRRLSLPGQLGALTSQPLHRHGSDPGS
Regarding `Cc1ccc(C)c(NC(=O)CN(C)C(=O)CN2C(=O)C3CCCCC3C2=O)c1` (centres unmarked), the “hERG current change (%, negative = inhibition) at 10uM” value is 10%. With `COc1ccc(OCC(=O)Nc2ccccc2O)cc1`, the “hERG current change (%, negative = inhibition) at 10uM” value is recorded as -12.5%. With `CCOC(=O)CNC(=O)CNC(=O)c1nn(-c2ccc(OC)c(Cl)c2)c(=O)c2ccccc12`, the “hERG current change (%, negative = inhibition) at 10uM” value stood at 2.21%.

For the compound `Cc1ccc(C)c(NC(=O)CN2C(=O)CNC2=O)c1`, the “hERG current change (%, negative = inhibition) at 10uM” value was 0.955%. As to `O=[N+]([O-])c1c(Nc2ccc(O)cc2)cc(Cl)c2nonc12`, the “hERG current change (%, negative = inhibition) at 10uM” value is reported as -26.1%. Consider `O=C(O)c1cc(NS(=O)(=O)c2ccc(NCc3ccccc3)c([N+](=O)[O-])c2)cc(C(=O)O)c1`, for which the “hERG current change (%, negative = inhibition) at 10uM” value turned out to be 20.9%.

For the compound `O=C(CCCN1C(=O)CSc2ncccc21)N1CCN(c2cccc(C(F)(F)F)c2)CC1`, the “hERG current change (%, negative = inhibition) at 10uM” value is listed as -56.5%. Regarding `O=C1C=C(O)c2cccc3cccc1c23`, the “hERG current change (%, negative = inhibition) at 10uM” value is recorded as 28.3%. With `CCOc1cccc(CN2CCC(n3nccc3NC(=O)CCCc3ccccc3)CC2)c1` the figure was -27.5%. The value for `COc1cccc(CNC(=O)CCNS(=O)(=O)c2cccs2)c1` was -5.11%; that for `O=C(NC1CCCCCC1)c1cc2c(=O)n3ccccc3nc2s1` was 0.251%; that for `COc1ccccc1C(=O)Nc1nc(-c2cccs2)c(NC(C)=O)s1` was -7.05%. For `Nc1nc(SCC(=O)NCCCO)nc2sc3c(c12)CCC3`, the “hERG current change (%, negative = inhibition) at 10uM” value is -3.17%.

Take `CCCCN(C)C(=O)c1cc2cc3cc(OC)ccc3nc2o1`: the “hERG current change (%, negative = inhibition) at 10uM” value was -30.8%. Turning to `COc1cc(OC)nc(NC(=O)CN2CCN(c3ccc(F)cc3)CC2)n1`, the “hERG current change (%, negative = inhibition) at 10uM” value is -20.1%. The value for `CCc1nn(C(C)C(=O)N2CCN(c3ccccc3)CC2)c(=O)c2cc3occc3n12` (centres unmarked) was -25.3%; that for `COc1ccc(C(CCNCc2ccc(F)cc2)c2ccc(F)cc2)cc1` (centres unmarked) was -64.6%. Take `COCCCn1c(-c2ccco2)nc2ccccc2c1=O`: the “hERG current change (%, negative = inhibition) at 10uM” value was -16%. `CC(Oc1ccccc1)C(=O)NNS(=O)(=O)c1ccc([N+](=O)[O-])cc1` (centres unmarked): the “hERG current change (%, negative = inhibition) at 10uM” value worked out at 13.4%. Regarding `Cc1ccc(S(=O)(=O)CCC(=O)OCC(=O)c2c(N)n(CC(C)C)c(=O)n(C)c2=O)cc1`, the “hERG current change (%, negative = inhibition) at 10uM” value came to -27.9%.

As to `CCCCn1c(=O)c(C(=O)c2ccccc2)nc2ccccc21`, the “hERG current change (%, negative = inhibition) at 10uM” value is given as -30.4%.

Regarding `CCOC(=O)C1CCN(C(=O)COC(=O)Cc2ccc(Cl)cc2)CC1`, the “hERG current change (%, negative = inhibition) at 10uM” value is given as -22.7%. For `Cc1nc2nc(SCC(=O)Nc3cccc(F)c3)[nH]c2cc1Br`, the “hERG current change (%, negative = inhibition) at 10uM” value is given as 23.2%.

For `COCCNC(=O)CCC1CCN(Cc2ccc(-c3ccccc3)cc2)CC1`, the “hERG current change (%, negative = inhibition) at 10uM” value is recorded as -63.6%. Turning to `CC[n+]1c(/C=C(\C)SC)sc2ccccc21.COS(=O)(=O)[O-]`, the “hERG current change (%, negative = inhibition) at 10uM” value is 3.25%.

Regarding `COC(=O)c1ccc(C(=O)OC)c(NS(C)(=O)=O)c1`, the “hERG current change (%, negative = inhibition) at 10uM” value worked out at -1.73%.

In the case of `O=C(CNC(=O)/C(=C\c1ccc(Br)cc1)NC(=O)c1ccccc1)OCc1ccccc1`, the “hERG current change (%, negative = inhibition) at 10uM” value is on record as -59.9%.

Turning to `O=C1CCN(Cc2ccc([N+](=O)[O-])cc2)CCN1[C@H](CO)c1ccccc1`, the “hERG current change (%, negative = inhibition) at 10uM” value is -37.4%. For the compound `Cc1ccc2c(c1)C1CN(C)CCC1N2C(=S)NC(=O)c1ccc(Br)cc1` (centres unmarked), the “hERG current change (%, negative = inhibition) at 10uM” value is on record as -67.1%.

Consider `COc1ccc(C(=O)C2CCCN(Cc3sc(N4CCCC4)nc3Cl)C2)c(OC)c1` (centres unmarked), for which the “hERG current change (%, negative = inhibition) at 10uM” value was -49.7%. Regarding `Cc1nn(C(C)C(=O)NC(C)CCc2ccccc2)c(=O)c2cc3occc3n12` (centres unmarked), the “hERG current change (%, negative = inhibition) at 10uM” value stood at -13.7%.

As for `CCOC(=O)c1sc2nc(C)nc(NCc3ccccc3)c2c1C`, the “hERG current change (%, negative = inhibition) at 10uM” value was 9.35%.

With `CC(=O)NC(Cc1ccc(F)cc1)C(=O)O` (centres unmarked), the “hERG current change (%, negative = inhibition) at 10uM” value amounted to -24.1%. As to `CC(C)(O[C@@H]1O[C@H](CO)[C@@H](O)[C@H](O)[C@H]1O)[C@@H]1CC=C(C(=O)O)CC1`, the “hERG current change (%, negative = inhibition) at 10uM” value was determined as 15.5%. `NS(=O)(=O)c1cccc(NC(=O)COC(=O)CNC(=O)c2ccc(-c3ccccc3)cc2)c1`: the “hERG current change (%, negative = inhibition) at 10uM” value is 5.77%.

As to `CNc1ccc(NC(C)=O)cc1[N+](=O)[O-]`, the “hERG current change (%, negative = inhibition) at 10uM” value is 1.68%. `Cc1ccccc1NC(=O)c1oc(=O)c2ccccc2c1-c1ccccc1`: the “hERG current change (%, negative = inhibition) at 10uM” value was -1.57%. With `O=C(c1ccco1)N1CCN(C(=O)c2ccc(COc3ccc(F)cc3)o2)CC1` the figure was -62.6%; with `O/N=C/c1cn(-c2ccccc2)nc1-c1cccnc1`, -31.6%. In the case of `O=C(CCCN1C(=O)c2ccccc2C1=O)Nc1ccc(S(=O)(=O)N2CCCCC2)cc1`, the “hERG current change (%, negative = inhibition) at 10uM” value is given as -28.8%. `COc1ccc(Cn2c(=O)[nH]c3cc(C(=O)NC4CCN(Cc5ccccc5)CC4)ccc32)cc1`: the “hERG current change (%, negative = inhibition) at 10uM” value was -3.88%.

Regarding `COc1cc(OC)cc(-c2nc(-c3ccccc3)no2)c1`, the “hERG current change (%, negative = inhibition) at 10uM” value is recorded as 5.45%.

For the compound `COc1ccc(N2CCN(CC(=O)Nc3ccc(C)cc3)CC2)cc1`, the “hERG current change (%, negative = inhibition) at 10uM” value is -18.7%.

For `CS(=O)(=O)c1ccccc1C(=O)NCCC(c1ccccc1)c1ccccc1`, the “hERG current change (%, negative = inhibition) at 10uM” value is given as -51.9%. Take `O=C(CNC(=O)c1ccccc1F)N/N=C/c1cc(Br)ccc1OCc1ccccc1`: the “hERG current change (%, negative = inhibition) at 10uM” value was -3.96%. Take `Cc1nn(-c2ccc(Cl)cc2)c(N)c1C(O)(CSc1nccn1C)C(F)(F)F` (centres unmarked): the “hERG current change (%, negative = inhibition) at 10uM” value was -22.9%. `CCC(C)N(C)Cc1cccc(C2(O)CCN(S(=O)(=O)c3ccc(F)c(C)c3)CC2)c1` (centres unmarked): the “hERG current change (%, negative = inhibition) at 10uM” value is on record as -72.4%. As for `COc1ccccc1/C=C(/NC(=O)c1ccccc1)C(=O)NCCCn1ccnc1`, the “hERG current change (%, negative = inhibition) at 10uM” value turned out to be 2.6%. As for `O=C(CN1C(=O)NC(c2ccccc2)(c2ccccc2)C1=O)N1CCN(c2ccc(F)cc2)CC1`, the “hERG current change (%, negative = inhibition) at 10uM” value was -68.4%. Turning to `Cc1ccc(C(=O)N/C(=C\c2cccs2)C(=O)NCCCn2ccnc2)cc1C`, the “hERG current change (%, negative = inhibition) at 10uM” value is reported as -61%.

Consider `CCCNC(=O)c1ccc(N2CCC3(CC2)CC(c2ccccc2)=NO3)c(NC(=O)c2cccc(C)c2)c1`, for which the “hERG current change (%, negative = inhibition) at 10uM” value is -18.6%.

Regarding `CC(C)c1ccc(S(=O)(=O)N2CCN(C(C)C(=O)N3CCCC3)CC2)cc1` (centres unmarked), the “hERG current change (%, negative = inhibition) at 10uM” value was -11.8%.

For the compound `Cc1ccc(CN2C3=NCCCN3c3ccccc32)cc1.Cl`, the “hERG current change (%, negative = inhibition) at 10uM” value is -61.2%.

Take `OC(CSc1c(Cl)cccc1Cl)CN1CCN(c2ccc(F)cc2)CC1` (centres unmarked): the “hERG current change (%, negative = inhibition) at 10uM” value is reported as -40.3%. Regarding `CCOCCCNc1c(CC)c(C)c(C#N)c2nc3ccccc3n12`, the “hERG current change (%, negative = inhibition) at 10uM” value is -42.3%. On to `C=CCN(CC=C)C(=O)C[n+]1ccc(C(N)=O)cc1.[Cl-]`, for which the “hERG current change (%, negative = inhibition) at 10uM” value is -0.0573%. With `COc1ccc(/C=N/OCC(=O)NC(c2ccccc2)c2ccccc2)c(OC)c1` the figure was -35.1%; with `C[C@@]12CCC=C[C@H]1[C@H](c1ccc(C(F)(F)F)cc1)N(Cc1ccccc1)C2=O`, 12.2%; with `CCN(CC)CCn1c(NCc2nc3ccccc3n2Cc2ccccc2)nc2ccccc21`, -2.44%. The value for `CCCn1cc(CN2CCC(n3nccc3NC(=O)c3ccc4c(c3)OCO4)CC2)c(C)n1` was -5.62%; that for `CN1CCC(=C(c2ccccc2)c2ccc(Br)cc2)CC1.Cl` was -68.3%.

Turning to `O=[N+]([O-])c1ccc(OCC(O)CN(CCO)CCO)cc1` (centres unmarked), the “hERG current change (%, negative = inhibition) at 10uM” value is given as -54.8%.

`COc1ccccc1CNC(=O)c1ccc(N(C)S(=O)(=O)c2ccc(C)cc2)cc1`: the “hERG current change (%, negative = inhibition) at 10uM” value was found to be 17.5%.

Turning to `Cl.Clc1cccc(-c2ccc(CNCc3ccccn3)o2)c1`, the “hERG current change (%, negative = inhibition) at 10uM” value is reported as -16.2%.

`COc1ccc(C(=O)NC2CC2)cc1OC1CCN(Cc2ccc(F)cc2F)CC1`: the “hERG current change (%, negative = inhibition) at 10uM” value is -81.5%.

Regarding `O=C(CSc1nnc(-c2ccco2)n1Cc1ccccc1)c1ccccc1`, the “hERG current change (%, negative = inhibition) at 10uM” value was -18.4%. With `Cc1ccc2c(c1)C1CN(C)CCC1N2C(=S)Nc1ccc(Cl)cc1Cl` (centres unmarked) the figure was -34.2%. As to `O=S(=O)(c1ccccc1)N1CCN(C(=S)Nc2ccc(F)cc2)CC1`, the “hERG current change (%, negative = inhibition) at 10uM” value was found to be -3.33%.

Regarding `COc1ccc(OC)c(NC(=O)Cc2coc3cc(C)cc(C)c23)c1`, the “hERG current change (%, negative = inhibition) at 10uM” value is 1.9%.

As to `Cc1ccc2c(C(=O)CN3CCC(C(N)=O)CC3)c(C)[nH]c2c1`, the “hERG current change (%, negative = inhibition) at 10uM” value is listed as 5.21%. For the compound `CCOC(=O)c1[nH]c2ccccc2c1N=CN(C)C`, the “hERG current change (%, negative = inhibition) at 10uM” value was -28.9%.

In the case of `Cc1ccc2c(c1)N(C(=O)CCC(=O)NC1CCN(Cc3ccccc3)CC1)CC(C)O2` (centres unmarked), the “hERG current change (%, negative = inhibition) at 10uM” value is listed as -67.1%. With `COC(=O)Cc1cc(=O)n(-c2nc3ccccc3[nH]2)[nH]1` the figure was -23.3%; with `COc1ccc(NC(=O)Cn2c(=O)oc3cc(S(=O)(=O)N4CCCC4)ccc32)c(OC)c1`, 7.38%. Take `O=c1n(Cc2ccc(Cl)cc2)c2sc3c(c2c2ncnn12)CCCC3`: the “hERG current change (%, negative = inhibition) at 10uM” value is on record as -39.1%. For `CCCCCN(C(=O)CCC(=O)OCC(=O)c1ccc(CCC)cc1)c1c(N)n(CCCC)c(=O)[nH]c1=O`, the “hERG current change (%, negative = inhibition) at 10uM” value was -61.5%. With `O=C(Cn1cccc1C(=O)c1ccccc1)NCc1ccc(Cl)cc1` the figure was 18.7%; with `COc1ccc(N2CCN(CC(O)COC(C)(C)C)CC2)cc1.O=C(O)C(=O)O` (centres unmarked), 10.2%; with `C=CCn1c(SCC(=O)N2CCCC2=O)nc2sc(CC)cc2c1=O`, -70.9%. `COc1ccc(C(CCNCc2ccc(OC)c(OC)c2)c2ccc(F)cc2)cc1` (centres unmarked): the “hERG current change (%, negative = inhibition) at 10uM” value is listed as -71.3%. For the compound `CCOC(=O)CN1C(=N)N(c2nc(NC(C)C)nc(OC)n2)CC1=O`, the “hERG current change (%, negative = inhibition) at 10uM” value is given as -13.1%. On to `OC(C#CCCN1CCCCC1)(c1ccccc1)C1CCCCC1` (centres unmarked), for which the “hERG current change (%, negative = inhibition) at 10uM” value was -46.3%.

`Cc1cc(=O)[nH]c(SCCCOc2ccccc2Cl)n1`: the “hERG current change (%, negative = inhibition) at 10uM” value came to 3.82%.
